Measurements published in the supplement of paper PMC13380429.

Legend:
[1] = test system: Vero E6 infected with SARS-CoV-2; test: morphology score (similarity to uninfected cells); higher = more like uninfected cells; conditions: 24 h
[2] = test system: Vero E6 infected with SARS-CoV-2; test: SARS-CoV-2 infection rate relative to infected DMSO; higher = more infection, active = 60 or less; conditions: 24 h

| Structure (SMILES) | morphology score [1] | SARS-CoV-2 infection rate [2] |
| --- | --- | --- |
| N[C@H](C(=O)O)c1ccc(O)cc1 [oxfenicine] (10 µM) | 0.246 | 103% (inactive) |
| CCOc1cncc(/C=C/CCNC)c1 (10 µM) | -0.0406 | 108% (inactive) |
| Cc1ccc(-c2n[nH]c3c2C(c2cccc(O)c2)N(c2ccc(C(=O)O)cc2)C3=O)cc1 (centres undefined) (10 µM) | 0.169 | 91.5% (inactive) |
| CCN1CCCC1CNC(=O)c1cc(S(N)(=O)=O)ccc1OC (centres undefined) [sulpiride] (10 µM) | -0.0261 | 105% (inactive) |
| Cc1ccc(C[N+](C)(C)C)o1 [5-methylfurmethiodide] (10 µM) | -0.123 | 117% (inactive) |
| CCCS(=O)(=O)Nc1ccc(F)c(C(=O)c2c[nH]c3ncc(Cl)cc23)c1F (10 µM) | -0.0271 | 114% (inactive) |
| O=C(C[C@H]1CC(c2ccc(F)cc2F)=NO1)N1CCOCC1 (racemic) (10 µM) | 0.00815 | 103% (inactive) |
| CN(C[C@@H]1COCCO1)S(=O)(=O)Nc1ccc2ccc3ncc(-c4cnn(C)c4)cc3c(=O)c2c1 (0.833333 µM) | 0.0936 | 111% (inactive) |
| N[C@H](C(=O)O)[C@H](O)c1ccc(O)c(O)c1 [droxidopa] (10 µM) | -0.0971 | 122% (inactive) |
| O=Nc1c(O)[nH]c2c(Cl)c(Cl)ccc12 (10 µM) | 0.117 | 93.5% (inactive) |
| O=c1cccc2n1C[C@@H]1CNC[C@H]2C1 [cytisine] (10 µM) | 0.0351 | 114% (inactive) |
| COc1cc(N)c(Cl)cc1C(=O)OCCN1CCCCC1 (10 µM) | 0.128 | 110% (inactive) |
